# Assay outcomes: PubChem, National Center for Advancing Translational Sciences (NCATS)
# DNA Pol III inh = blocks replication by bacterial DNA polymerase III holoenzyme | 71,000 tested, 0.25% active | AID 603 | reconstituted DNA polymerase III holoenzyme replication, biochemical | Potency, µM (highest dose often 57.1 µM), inactives show at the top dose activity change, negative = inhibition; further: potency means the concentration at half of the fitted maximal effect; on the % scale 0 is the no-effect control and ±100 the full control effect
#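 Reconstituted *E. coli* holoenzyme (0.35 nM Pol III, 1 nM beta, 154 nM SSB, 2 nM primase) was preincubated with compound for 15 min at RT. Synthesis on 1.4 nM ssM13Gori ran 35 min, then was stopped with PicoGreen/EDTA and read as dsDNA fluorescence.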
# YjeE inh = inhibitors of E. coli YjeE (TsaE); P0AF67; purified YjeE enzyme, qHTS inhibition assay; Potency, µM; 71,000 tested, 0.05% active; AID 605
#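 Purified YjeE (10 uM) with BODIPY Texas Red-labeled ADP probe (2 uM); compounds pin-transferred, 15 min at room temperature. Binding inhibition read as decreased fluorescence polarization; ADP titration as control.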
# Hsp90 Hop PPI = changes Hsp90-Hop TPR2A binding signal, up or down. AlphaScreen TPR2A-His6 binding biotin-Hsp90 C-terminal peptide. Potency, µM (doses to about 57 µM), for inactives: at the highest dose activity change, negative = inhibition. 71,000 tested, 0.44% active. AID 595; active means well fitted curve in either direction with a large enough effect; inconclusive means small, poorly fitted or top-dose-only effect, or another doubt; further: potency means the concentration at half of the fitted maximal effect; on the % scale 0 is the no-effect control and ±100 the full control effect
# ERK AVP inh = vasopressin-driven ERK pathway inhibition | Potency, µM (doses to about 57.5 µM), inactives show at the highest dose activity, negative = inhibition, usual class: inhibitors | HEK293-V1b, vasopressin-stimulated pERK AlphaScreen | 72,000 tested, 0.99% active; further: potency means the concentration at half of the fitted maximal effect; on the % scale 0 is the no-effect control and ±100 the full control effect; nearly all actives have a fitted effect of over 55% in size
#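 HEK293 cells stably expressing V1b receptor, preincubated 30 min at 37 °C with compound, then stimulated 5 min with 25 nM vasopressin. Phospho-ERK by AlphaScreen SureFire after 5 h RT; normalized to DMSO and vasopressin; AC50 by Hill fit.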
# ALOX15 inhib = blocks human 15-lipoxygenase activity. P16050. purified 15hLO-1, xylenol orange hydroperoxide absorbance. Potency, µM (doses to about 57.1 µM), inactives show at the highest dose activity change, negative = inhibition, actives largely listed as inhibitors. 74,000 tested, 1.4% active. AID 887; further: potency means the concentration at half of the fitted maximal effect; on the % scale 0 is the no-effect control and ±100 the full control effect; nearly all actives have a fitted effect of over 55% in size
# Target sequence (P16050 whole entry, looked up): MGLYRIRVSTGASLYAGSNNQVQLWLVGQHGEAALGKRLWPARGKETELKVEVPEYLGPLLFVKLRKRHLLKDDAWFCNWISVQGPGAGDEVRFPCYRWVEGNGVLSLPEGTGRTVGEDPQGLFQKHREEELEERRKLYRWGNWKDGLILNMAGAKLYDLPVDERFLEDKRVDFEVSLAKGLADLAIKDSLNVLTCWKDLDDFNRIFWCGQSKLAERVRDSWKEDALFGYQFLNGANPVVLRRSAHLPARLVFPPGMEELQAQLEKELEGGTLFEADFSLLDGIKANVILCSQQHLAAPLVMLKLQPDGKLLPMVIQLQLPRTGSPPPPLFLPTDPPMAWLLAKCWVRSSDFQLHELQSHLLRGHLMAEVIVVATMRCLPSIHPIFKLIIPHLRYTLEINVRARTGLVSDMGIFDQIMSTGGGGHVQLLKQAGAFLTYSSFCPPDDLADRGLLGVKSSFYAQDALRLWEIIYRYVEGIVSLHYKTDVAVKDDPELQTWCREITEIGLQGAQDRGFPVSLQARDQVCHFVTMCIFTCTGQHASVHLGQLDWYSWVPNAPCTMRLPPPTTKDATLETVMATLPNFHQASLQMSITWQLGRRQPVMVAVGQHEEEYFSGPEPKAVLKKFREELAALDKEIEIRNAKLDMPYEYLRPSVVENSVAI
#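 Readout: Fe(III)-xylenol orange absorbance, 573-to-405 nm ratio as reaction progress. Enzyme 40 nM purified human 15hLO-1, substrate 50 uM arachidonic acid, 6 min RT after 15 min compound preincubation; Hepes pH 7.5 buffer with Triton X-100.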
# Tau fil binding = binds recombinant human tau filaments; recombinant tau filaments, thioflavin S fluorescence, 15 h; filaments grown with octadecylsulfate alongside compound; Potency, µM (doses to about 57.1 µM), without a hit: at the top dose activity change, negative = inhibition; 71,000 tested, 2% active; AID 596;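 further: potency means the concentration at half of the fitted maximal effect; on the % scale 0 is the no-effect control and ±100 the full control effect; actives lower thioflavin S fluorescence by blocking filaments or displacing dye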
#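 Quantitative HTS: thioflavine S signal from ODS-induced tau filaments, excited at 450 nm, emission 510 nm. Conditions: 1 uM tau, 30 uM ODS, 15 h at 37 C, pH 7.4.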
# * marks the source's active call; other numbers are inactive results; i = inactive; ? = inconclusive; · = not tested or not shown; ! = repeats disagree; [ ] = another dose, or the depositor's remark. Sampled rows, rich in hits. Any-hit rate of the full collection: about 4.2%. Unless noted, the call rests on the fitted dose curve; in most records, active means well fitted curve in the direction sought with a large enough effect; inconclusive means small, poorly fitted or top-dose-only effect, or another doubt; inactive means no such curve, though single readings can be large; an effect the other way counts as inactive or inconclusive.
SMILES,DNA Pol III inh,YjeE inh,Hsp90 Hop PPI,ERK AVP inh,ALOX15 inhib,Tau fil binding
CC(C)(O)[C@@H]1C2OC(=O)[C@@H]1[C@]1(O)C[C@H]3O[C@]34C(=O)O[C@H]2[C@]14C,·,·,·,19.5%,-5.6%[25.6 µM],·
CCC(C)C(=O)OC1C[C@@]2(C)C(c3ccoc3)OC(=O)CC23OC2(C)OC34C(OC(=O)C(C)C)[C@]3(O)C(OC(=O)C5(C)OC5C)[C@]5(C)CC3(O)[C@](C)(C5CC(=O)OC)C14O2 (stereo partly specified),·,·,·,-10.0%,-3.1%,·
Nc1ncnc2c1ncn2[C@@H]1O[C@@H](COP(=O)(O)CP(=O)(O)OP(=O)(O)O)[C@H](O)[C@@H]1O,-2.7%,i,-8.2%,6.7%,9.0%,8.2%
COc1ccc(C=O)cc1,-8.3%,i,3.7%,12.2%,2.8%,4.0%
C=C(C)[C@H]1[C@H]2OC(=O)[C@@H]1[C@]1(O)C[C@H]3O[C@]34C(=O)O[C@H]2[C@]14C,-2.6%,i,?,·,·,31.6µM*
COc1cc2c(cc1O)CC1c3c(cc(O)c(OC)c3-2)CCN1C (stereo unspecified),·,·,·,-7.0%,-2.6%[25.6 µM],·
CC1(C)CN=C(Nc2ccccc2C(F)(F)F)S1,-6.5%,i,?,5.3%,-11.4%,-8.6%
CC[C@]1(O)CC(O[C@@H]2CC(N(C)C)C(O)C(C)O2)c2c(cc3c(c2O)C(=O)c2c(O)ccc(O)c2C3=O)C1C(=O)OC (stereo partly specified),·,·,·,-19.8%,-7.4%,·
COc1ccc(N2CCN(CCCN)CC2)cc1,-3.5%,i,-26.9%,-18.9%,2.5%,20µM*
CCCN(C/C=C\I)[C@@H]1CCc2ccc(O)cc2C1,-2.5%,i,-1.3%,-21.3%,3.8%[25.6 µM],?
COc1ccc(P2(=O)Nc3ccccc3N2)cc1,-12.7%,i,-7.6%,?,?,15.8µM*
O=C1C[C@@H]2OCC=C3CN4CC[C@]56c7ccccc7N1[C@@H]5[C@@H]2[C@H]3C[C@H]46 (tested in a mixture with another compound),-6.2%[11.4 µM],i,-5.7%[11 µM],7.3%[11.5 µM],-1.4%[11.4 µM],1.8%[11.4 µM]
COC(=O)/C(C)=C\CC12OC(C)(C)C3CC(C=C4C(=O)c5c(OC)c6c(c(CC=C(C)C)c5OC431)OC(C)(CCC=C(C)C)C=C6)C2=O (stereo unspecified),·,·,·,14.1%,?,·
CC(C)[C@@H](C)/C=C\[C@@H](C)[C@@H]1CC[C@H]2C3=CC=C4C[C@@H](O)CC[C@]4(C)[C@H]3CC[C@]21C,-8.5%[11.4 µM],i,-0.1%[11 µM],9.3%[11.5 µM],-8.7%[11.4 µM],-1.2%[11.4 µM]
C=CC(=O)OCC(CO)(COC(=O)C=C)COC(=O)C=C,-1.6%,i,0.1%,15.8µM*,-9.8%,1.6%
NC(Cc1ccc(N(CCCl)CCCl)cc1)C(=O)O (stereo unspecified),·,·,·,0.3%,?,·
O=P1(Nc2ccc(F)cc2)COc2ccccc2OC1,-11.1%,i,-3.4%,7.5%,0.4%,0.9%
C=CC1CC=CCC1 (stereo unspecified),-3.2%,i,1.3%,15.7%,31.6µM*,4.2%
C[C@@H](CO)NC(=O)[C@H]1C=C2c3cccc4[nH]cc(c34)C[C@H]2N(C)C1,-3.4%,i,-1.7%,·,·,40.6%
CCOC(=O)C1SC2(C(F)F)CC1(O)c1c(c(OC)c3occc3c1OC)O2 (stereo unspecified),-0.6%,i,-2.9%,20µM*,-2.8%,9.2%
CC1(C)CN=C(NCc2ccccc2Cl)S1,-5.6%,i,-8.0%,-7.4%,14.1%,25.1µM*
O[N+]1=CC=CCC1=S.On1ccccc1=S.[Zn],·,·,·,?,2.51µM*,·
CCN(CC)CCO[C@H]1CC[C@@]2(C)C(=CC[C@@H]3[C@H]2CC[C@]2(C)C(=O)CC[C@H]32)C1,-6.8%,i,1.3%,10.4%,-0.8%[25.6 µM],?
Cc1ccc(O)cc1,4.6%,i,-11.3%,-22.4%,8.5%,-2.7%
c1ccc(Nc2ccc(Nc3ccccc3)cc2)cc1,-5.2%,i,?,?,3.98µM*,12.6µM*
SMILES,DNA Pol III inh,YjeE inh,Hsp90 Hop PPI,ERK AVP inh,ALOX15 inhib,Tau fil binding
CC[N+](CC)(CCCNC1=CC(=O)C(NCCC[N+](CC)(CC)Cc2ccccc2)=CC1=O)Cc1ccccc1,-5.2%,i,-5.3%,7.9%,-9.4%[25.6 µM],31.6µM*
O=c1c2ccccc2[se]n1-c1ccccc1,-4.2%[25.6 µM],i,?,?,0.398µM*,4.1%[25.6 µM]
O=c1[nH]oc2c1CCNC2,-4.8%,i,-0.5%,7.7%,-4.2%,31.6µM*!
[Cl-].[Cl-].[Hg+2],31.6µM*,i,-0.1%,7.94µM*,0.0126µM*,11.8%
Brc1ccc(Oc2cc(Br)c(Br)cc2Br)c(Br)c1,-4.1%,i,31.6µM*!,64.1%,-0.2%,2.7%
[CH3][Hg][Cl],3.7%,i,-4.3%,-3.2%,15.8µM*,-1.7%
O=C(Oc1ccccc1)N1CCC2(CCN(Cc3ccncc3)CC2)CC1,3.6%,i,-5.1%,-6.3%,13.4%,59.8%
c1ccc(-c2ccccc2)cc1,-1.4%,i,3.4%,9.8%,-1.2%,19.9%
CN1C[C@H](C(=O)N[C@]2(C)O[C@@]3(O)[C@@H]4CCCN4C(=O)[C@H](Cc4ccccc4)N3C2=O)C=C2c3cccc4[nH]cc(c34)C[C@H]21,9.8%,i,-15.9%,?,2.51µM*,i
O=c1cccc2n1C[C@@H]1C[C@H]2CN2CCCC[C@H]12,-2.2%,i,0.4%,·,·,31.6µM*
COc1cccc2c1C(=O)c1c(O)c3c(c(O)c1C2=O)C[C@](O)(/C(C)=N\O)C[C@@H]3O[C@H]1C[C@H](N)[C@@H](O)[C@H](C)O1,1µM*,i,-5.0%[11 µM],-7.0%[11.5 µM],9.6%[11.4 µM],1.58µM*
C=C(C)c1cc2cc(C(C)=O)c(O)cc2o1,·,·,·,25.3%,-0.3%,·
O=C(N1CCOCC1)C1(c2ccccc2)CCNCC1,-8.7%[11.4 µM],i,11.3%[11 µM],8.1%[11.5 µM],2.3%[11.4 µM],-7.3%[11.4 µM]
CN1C[C@H](C(=O)N[C@]2(C)O[C@@]3(O)[C@H]4CCCN4C(=O)[C@H](Cc4ccccc4)N3C2=O)C[C@H]2c3cccc4[nH]cc(c34)C[C@@H]21,-1.4%,i,-11.8%,-8.3%,12.6µM*,?
CC(=O)Oc1c2c(c(CC=C(C)C)c3c1C(=O)C1=CC4CC5C(C)(C)OC(C/C=C(\C)C(=O)O)(C4=O)[C@]15O3)OC(C)(CCC=C(C)C)C=C2 (stereo partly specified),·,·,·,6.31µM*,?,·
COc1cc2c(cc1O)C[C@H]1c3c(cc(OC)c(O)c3-2)CCN1C,-10.5%,i,-11.1%,4.3%,-14.3%[25.6 µM],39.8µM*
Cc1ccc2c(c1)CNc1ccccc1O2,-7.4%,i,1.2%,18.5%,7.8%,-19.7%
CN(N=O)c1cc(O)ccc1O,3.16µM*,100µM*,?,-13.0%,15.8µM*,?
